# Laboratory results published in PubChem BioAssay (EPA / NIEHS).
# Activity calls are given as the source filed them. How the source made its calls: active means hit-call score of the fitted dose curve at least 0.9, where 1 is the maximum; inactive means score below 0.9.
# Test: ATG_PPRE_CIS: Attagene CIS-FACTORIAL HepG2 Assay for human Peroxisome Proliferator-activated Response Element (PPRE) (AID 2282958)
# Settings: HepG2 PPRE cis-element reporter, Attagene transcription factor profiling; actives raise or lower the signal
# Outline: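 HepG2 cells transiently transfected with multiplexed cis-element reporter units measure endogenous transcription factor activity. After 24 h compound exposure, reporter mRNA is quantified by RT-PCR, 6-FAM labeling, HpaI digestion and capillary electrophoresis; bidirectional fits are made against DMSO baseline.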
SMILES,outcome,AC50
O=C1OC(=O)C(F)(F)C1(F)F,inactive,
CCCCc1ccc2ccccc2c1S(=O)(=O)O,inactive,
Oc1c(Cl)cc(Cl)cc1Sc1cc(Cl)cc(Cl)c1O,,1520 nM (active)
CCOC(C)=O,inactive,
CCc1cccc(CC)c1N(COC)C(=O)CS(=O)(=O)O,inactive,
N=C(N)c1ccc(OCCCCCOc2ccc(C(=N)N)cc2)cc1,inactive,
CCCCCCCCCCCCCCCC(=O)OC,inactive,
O=C(O)CN(CCCN(CC(=O)O)CC(=O)O)CC(=O)O,inactive,
CCC1CO1 (configuration not stated),inactive,
CC=O,inactive,
Cc1cc(Cc2cc(C)cc(C(C)(C)C)c2O)c(O)c(C(C)(C)C)c1,inactive,
O=C(F)C(F)(F)C(F)(F)C(F)(F)C(=O)F,inactive,
CCOC(OCC)C(=O)c1ccccc1,inactive,
O=C1c2ccc(O)c(O)c2C(=O)c2c(O)ccc(O)c21,inactive,
CCc1cccc(CC)c1NC(=O)C(=O)O,inactive,
OCC(CO)(CBr)CBr,inactive,
CCOCCOCC,inactive,
OCC(F)(F)C(F)(F)C(F)(F)C(F)(F)C(F)(F)C(F)(F)C(F)(F)C(F)(F)C(F)(F)C(F)(F)C(F)(F)F,inactive,
CCOC(=O)c1nc(C(Cl)(Cl)Cl)n(-c2ccc(Cl)cc2Cl)n1,inactive,

SMILES,outcome,AC50
CC(C)c1c(C(=O)Nc2ccccc2)c(-c2ccccc2)c(-c2ccc(F)cc2)n1CC[C@@H](O)C[C@@H](O)CC(=O)O,inactive,
C[C@]12CC[C@@H]3c4ccc(O)cc4CC[C@H]3[C@@H]1C[C@@H](O)[C@@H]2O,inactive,
FC(OC(F)(F)C(F)(F)C(F)(F)F)C(F)(F)F (configuration not stated),inactive,
CCC(=O)O,inactive,
Oc1cccc2c(O)cccc12,inactive,
CC1=NN(c2ccccc2)C(=O)C1,inactive,
Nc1ccc(O)c(C(=O)O)c1,inactive,
O=C(C=C(O)C(F)(F)F)C(F)(F)F,inactive,
CCCCCC(C)OC(=O)COc1ccc(Cl)c2cccnc12 (configuration not stated),inactive,
COc1cccc(O)c1,inactive,
O=C(F)C(F)(F)C(F)(F)C(F)(F)C(F)F,inactive,
O=C(Nc1cccc([N+](=O)[O-])c1)c1cc2ccccc2cc1O,,4220 nM (active)
O=P(O)(O)CCC(F)(F)C(F)(F)C(F)(F)C(F)(F)C(F)(F)C(F)(F)C(F)(F)C(F)(F)F,inactive,
CCOC=O,inactive,
Oc1ccc(Cc2ccccc2O)cc1,inactive,
O=CC(F)(F)C(F)(F)C(F)(F)C(F)F,inactive,
CCCCCCCCCCCC[N+](C)(C)CCCCCCCCCCCC,inactive,
CCc1ccccc1O,inactive,
